Source: PubChem BioAssay (several laboratories)
ABCB6 inh MLPCN = ABCB6 transporter inhibitors, primary screen, K562-ABCB6 cells, flow cytometry, MLPCN library; K562-ABCB6 porphyrin accumulation, 1 h; hits give low values; AID 602162, 2011; hit rate 0.19% among 360,000; fluorescence ratio to DMSO, % at 10 µM;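 active = fluorescence ratio to DMSO below 75%, the collection mean minus 3 SD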;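 also: signal is porphyrin accumulated inside mitochondria; 100% equals median channel fluorescence of DMSO control wells; lower ratio means ABCB6 inhibition with less porphyrin fluorescence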
MEKK2mut PB1 HTS = MEK5 binding signal on mutant MEKK2 PB1, primary screen, biochemical, multiplex bead flow cytometry, Alexa488-MEK5; hit rate 0.35% among 290,000; AID 1530, 2009; percent response, % at 10 µM; Alexa488-MEK5 binding to MEKK2 mutant; in the data active = percent response above about 24%, passing the limit was not always enough
CRFR2-BP antag = antagonists of CRF-BP/CRF-R2 complex, primary screen, cell-based, HEK293, calcium dye fluorescence, uHTS; inhibition, % at 11.8 µM; CRF-induced calcium fluorescence; hit rate 0.59% among 350,000;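 active = inhibition of the ligand-induced calcium signal above about 50% at the single tested concentration, limit read from the data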
MEKK3 PB1 HTS = modulators of MEKK3-MEK5 PB1 binding, primary screen, biochemical, wildtype MEKK3, multiplex bead flow cytometry, Alexa488-MEK5; bead-based flow cytometry, Alexa488-MEK5 binding to MEKK3; actives lie on both sides; 0 = blocked by unlabeled MEK5, 100 = vehicle; Mitogen-activated protein kinase kinase kinase 3 (Homo sapiens), Q99759; hit rate 1.4% among 290,000; binding response (% of control), % at 10 µM; AID 1529, 2009;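 active = binding response more than 3 SD above or below the average of its plate-row segment, actives on both sides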;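 also: Alexa488 bead fluorescence after subtracting the streptavidin-only scavenger bead signal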
Target sequence (Q99759 whole entry, looked up): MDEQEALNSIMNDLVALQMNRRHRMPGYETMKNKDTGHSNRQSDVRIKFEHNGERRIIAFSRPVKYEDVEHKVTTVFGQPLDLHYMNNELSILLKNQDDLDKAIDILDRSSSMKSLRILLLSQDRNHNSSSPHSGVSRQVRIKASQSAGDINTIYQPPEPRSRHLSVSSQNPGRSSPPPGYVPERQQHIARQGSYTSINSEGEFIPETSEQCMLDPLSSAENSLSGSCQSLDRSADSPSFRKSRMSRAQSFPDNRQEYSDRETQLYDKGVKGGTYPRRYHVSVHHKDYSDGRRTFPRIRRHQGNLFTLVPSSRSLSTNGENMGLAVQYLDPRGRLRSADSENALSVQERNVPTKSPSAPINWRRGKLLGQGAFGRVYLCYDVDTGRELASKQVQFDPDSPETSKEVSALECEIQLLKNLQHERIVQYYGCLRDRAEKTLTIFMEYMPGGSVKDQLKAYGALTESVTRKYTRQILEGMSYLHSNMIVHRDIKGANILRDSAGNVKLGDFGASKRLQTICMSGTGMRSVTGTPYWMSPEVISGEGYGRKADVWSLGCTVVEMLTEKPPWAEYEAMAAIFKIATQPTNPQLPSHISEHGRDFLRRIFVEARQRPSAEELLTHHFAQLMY
CRFR2-BP ag = agonists of CRF-BP/CRF-R2 complex, primary screen, cell-based, HEK293, calcium dye fluorescence, uHTS | CRF-binding protein / CRF receptor 2 complex (human) | calcium dye fluorescence (FLIPR); percent of saturating CRF peptide response | activation, % at 13.2 µM | hit rate 0.46% among 350,000;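 active = activation of at least 50%, plus an integration ratio under a set limit after plate pattern correction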;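 also: plate controls were neutral control wells without compound for no effect and CRF at EC100 for full effect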
MEKK2 WT-MEK5 = modulators of MEK5 binding to wildtype MEKK2, primary screen, biochemical, multiplex bead flow cytometry, Alexa488-MEK5; hit rate 1.1% among 290,000; AID 1531, 2009; Mitogen-activated protein kinase kinase kinase 2 (Homo sapiens), Q9Y2U5; binding response (% of control), % at 10 µM; Alexa488-MEK5 binding to MEKK2 WT; actives lie on both sides; in the data active = binding response below about 67% or above about 130%
MEKK2wt confirm = modulators of MEK5 binding to wildtype MEKK2, confirmation, biochemical, single concentration, multiplex bead flow cytometry. hit rate 2.4% among 5,900. Alexa488-MEK5 binding to MEKK2 WT; actives lie on both sides. shares compounds with MEKK3 PB1 HTS. binding response (% of control), % at 10 µM. AID 1892, 2009; in the data active = binding response below about 16% or above about 210%; inactive = in between
MEKK2mut-MEK5 = mutant MEKK2 PB1-MEK5 binding signal retest – biochemical, single concentration, multiplex bead flow cytometry, confirmation; Alexa488-MEK5 binding to MEKK2 mutant; shares compounds with MEKK3 PB1 HTS; percent response, % at 10 µM; AID 1893, 2009; hit rate 2% among 5,900; in the data active = percent response mostly above about 71%, no sharp cut-off; inactive = mostly below about 38%;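 also: higher means compound restores mutant binding toward wildtype level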
MEKK3-MEK5 inh = MEKK3 wild-type PB1 binding to MEK5, inhibitors, confirmation, biochemical, bead multiplex flow cytometry, single concentration, wildtype; shares compounds with MEKK3 PB1 HTS; Alexa488-MEK5 binding to MEKK3; hits give low values; binding response (% of control), % at 10 µM; hit rate 1.8% among 5,900;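 active = binding response below 72% of control, or above a set upper limit, though filed actives all read lower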;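 also: 100% = DMSO only wells and 0% = binding blocked by excess unlabeled MEK5; lower values mean stronger disruption of MEK5 binding to MEKK3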
* = called active by the depositor; · = no result given; [ ] = another dose, or the depositor's remark. In the library only some 2.9% were active in any assay of this set; here they are far more common.

SMILES | ABCB6 inh MLPCN | MEKK2mut PB1 HTS | CRFR2-BP antag | MEKK3 PB1 HTS | CRFR2-BP ag | MEKK2 WT-MEK5 | MEKK2wt confirm | MEKK2mut-MEK5 | MEKK3-MEK5 inh
Cn1cnnc1-c1cccc(NC(=O)c2cc(F)c(F)cc2Cl)c1 | 104.0 | 1.0 | 8.2 | 135.0* | -0.4 | 123.0 | 97.0 | -7.0 | 103.0
Cc1ccc(NC(=O)c2snc3ccc(Cl)cc23)cc1C | 103.0 | -1.0 | 1.2 | 131.0* | -0.4 | 102.0 | 100.0 | -3.0 | 98.0
CCS(=O)(=O)c1ccc(O)c(NC(=O)COc2ccc(C)cc2)c1 | 100.0 | 0.0 | 3.5 | 154.0* | 1.2 | 106.0 | 109.0 | 7.0 | 101.0
CC(=O)c1cccc(OCC(O)CNCCOc2ccc(C)cc2)c1 (stereo not given) | 98.0 | 1.0 | 0.9 | 103.0 | -1.0 | 110.0 | · | · | ·
CCn1c(SCC(=O)O)nc2sc3c(c2c1=O)CCC3 | 91.0 | -9.0 | 9.9 | 1.0*[inhibitor] | 0.7 | -1.0*[inhibitor] | 96.0 | -6.0 | 101.0
Cc1ccc(OCCN2CCN(CC(O)Cn3c4ccccc4c4ccccc43)CC2)cc1 (stereo not given) | · | 59.0* | · | 106.0 | · | 239.0* | 142.0 | 26.0 | 106.0
Cc1nsc2c1ccc1ccccc12 | 91.0 | -16.0 | -12.9 | 102.0 | 0.7 | 89.0 | · | · | ·
CCOC(=O)Nc1ccc2c(c1)Cc1cc([N+](=O)[O-])ccc1-2 | 98.0 | · | -8.0 | · | 0.7 | · | · | · | ·
O=C(O)CCCN1C(=O)/C(=C/c2ccncc2)SC1=S | 97.0 | -13.0 | 1.2 | 94.0 | -1.6 | 92.0 | · | · | ·
CCOc1ccccc1NC(=O)CC1SC(=N)N(c2ccccc2)C1=O (stereo not given) | · | 0.0 | · | 139.0* | · | 112.0 | 107.0 | 6.0 | 108.0
COc1ccc(NC(=O)C(c2ccc(OC)cc2)N(C)C(=O)CC2NC(=O)NC2=O)cc1 (stereo not given) | 108.0 | 1.0 | 17.0 | 109.0 | 2.9 | 105.0 | · | · | ·
CCCCC1=CC2=C(c3ccco3)C(=O)C(C)(OC(=O)c3ccc(OC)cc3)C(=O)C2=CN1Cc1ccc2c(c1)OCO2 (stereo not given) | 115.0 | 1.0 | 1.5 | 120.0 | 0.4 | 138.0* | 83.0 | -9.0 | 87.0
O=C(NCc1cccs1)c1ccc(Cl)c(S(=O)(=O)N2CCCC2)c1 | 102.0 | -2.0 | -5.5 | 74.0*[inhibitor] | -2.2 | 93.0 | 105.0 | -1.0 | 103.0
CCN1CCN(c2ccc(S(=O)(=O)N3CCCCC3)cc2NC(=O)/C=C/c2cc(OC)ccc2OC)CC1 | 101.0 | 25.0* | -10.7 | 106.0 | 7.9 | 174.0* | 165.0 | 38.0 | 95.0
COc1ccc(N(CC(=O)N2CCN(c3cccc(C)c3C)CC2)S(=O)(=O)c2c(C)noc2C)cc1 | 100.0 | -1.0 | -17.2 | 98.0 | 1.0 | 96.0 | · | · | ·
COc1ccc(Oc2ccc(C(F)(F)F)cc2NC(=O)c2ccc(C)cc2)cc1 | 93.0 | 37.0 | -10.3 | 142.0* | 4.1 | 135.0 | 105.0 | -2.0 | 103.0
O=C(COC(=O)C(CO)NS(=O)(=O)c1ccc(Br)cc1)Nc1ccc2c(c1)OCCO2 (stereo not given) | 97.0 | · | -8.1 | · | 1.1 | · | · | · | ·
CCN(CC)CCNC(=O)c1cc2c(-c3ccc(Cl)cc3)nn(C)c2s1 | 101.0 | 21.0 | -7.1 | 109.0 | 0.7 | 191.0* | 155.0 | 26.0 | 103.0
NC(=S)NN=C1CCSCC1 | 98.0 | · | 1.9 | · | 0.5 | · | · | · | ·
CCOC(=O)C1=C(C)N(C)C(C)=C(C(=O)OCC)C1c1ccc(Cl)cc1 | 100.0 | 0.0 | 7.2 | 130.0* | 0.9 | 107.0 | 21.0 | -25.0 | 46.0*
COc1ccccc1-n1cc(C(=O)c2cc(Cl)ccc2O)cc(C#N)c1=O | 100.0 | -5.0 | 17.9 | 101.0 | 6.3 | 98.0 | · | · | ·
Clc1ccc(-c2csc(N/N=C/c3ccc4c(c3)OCO4)n2)cc1 | 93.0 | 1.0 | -14.6 | 136.0* | 1.9 | 107.0 | 100.0 | -4.0 | 102.0
Cn1c(=O)c2c(ncn2CCC(=O)N/N=C/c2ccncc2)n(C)c1=O | 98.0 | -15.0 | 11.9 | 88.0 | -1.4 | 90.0 | · | · | ·
CCCNC(=O)C(Cc1ccc(I)cc1)NC(=O)c1ccc(C#N)cc1 (stereo not given) | 101.0 | · | 2.8 | · | -0.9 | · | · | · | ·
O=S1(=O)CC(O)C(NCc2ccco2)C1 (stereo not given) | 93.0 | -4.0 | -2.3 | 75.0*[inhibitor] | 2.7 | 81.0 | 102.0 | 3.0 | 106.0
SMILES | ABCB6 inh MLPCN | MEKK2mut PB1 HTS | CRFR2-BP antag | MEKK3 PB1 HTS | CRFR2-BP ag | MEKK2 WT-MEK5 | MEKK2wt confirm | MEKK2mut-MEK5 | MEKK3-MEK5 inh
CN(C)CCCN(C(=O)c1sc2ccccc2c1Cl)c1nc2ccc(F)cc2s1 | 99.0 | 5.0 | 4.8 | 111.0 | 1.4 | 143.0* | 179.0 | 36.0 | 105.0
COc1ccccc1NC(=O)CNC(=O)c1ccccc1C | 104.0 | -17.0 | 16.6 | 75.0*[inhibitor] | -2.8 | 78.0 | 102.0 | 3.0 | 107.0
Cc1ccc2cc(/C=C3\N=C(c4ccccc4)OC3=O)c(N3CCOCC3)nc2c1 | · | -11.0 | -11.8 | 75.0*[inhibitor] | 13.1 | 28.0*[inhibitor] | 57.0 | -22.0 | 93.0
COc1ncnc2c1NC1=C(S2)C(=NCCC(=O)O)CC(C)(C)C1 | 109.0 | 5.0 | -0.3 | 98.0 | 10.5 | 99.0 | · | · | ·
O=C(N/N=C(\CC(=O)c1cccs1)C(F)(F)F)c1ccncc1 | 96.0 | -2.0 | -1.9 | 97.0 | 0.0 | 94.0 | · | · | ·
O=C(CSCc1ccccc1Br)N/N=C/c1ccccc1C(=O)O | 99.0 | -20.0 | 20.3 | 83.0 | -0.4 | 82.0 | · | · | ·
CCOC(=O)[C@H]1[C@H]2COc3ccc(Cl)cc3[C@@H]2N2C(=O)c3ccc(Cl)cc3NC(=O)[C@@]12C | 98.0 | · | -10.9 | · | -0.1 | · | · | · | ·
Cc1ccc(NC(=O)CSc2nnnn2C2CC2)cc1S(=O)(=O)N1CCOCC1 | 97.0 | · | -1.4 | · | 0.6 | · | · | · | ·
